The supplement of paper PMC4166925
± gives the standard deviation of the averaged measurements. Whole data set: some 33,000 sequences, median “E-score (dimensionless, -0.5 to 0.5)” near -0.046, cut for the highest 2% near 0.36. This excerpt belongs to a sample that is enriched for the highest values.

Test system: T1, SpTbr T-box DNA-binding domain (GST fusion)
T1 sequence: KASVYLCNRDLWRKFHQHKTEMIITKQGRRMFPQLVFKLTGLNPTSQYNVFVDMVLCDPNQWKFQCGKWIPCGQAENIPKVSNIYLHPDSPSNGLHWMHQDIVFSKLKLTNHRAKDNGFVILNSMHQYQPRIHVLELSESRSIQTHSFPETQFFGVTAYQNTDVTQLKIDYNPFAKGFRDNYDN
Experiment: PBM E-score of 8-mer (E-score (dimensionless, -0.5 to 0.5)); Tbr is Tbrain of the sea star Patiria miniata (Pm) or the sea urchin Strongylocentrotus purpuratus (Sp); higher = stronger binding preference
Conditions: the construct has about 5 more residues each side
How it was run: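 Primer extension turned Universal Agilent oligonucleotide arrays double-stranded. They were incubated with 200 nM protein in PBS (pH 7.5); the protein was a GST-fused Tbr T-box DNA-binding domain expressed in BL21 E. coli at 20 °C and purified on glutathione. Every ungapped 8-mer was scored from the scanned, quantified probe intensities, and the Universal PBM Analysis Suite gave each an enrichment E-score averaged over duplicate arrays.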

Row | Sequence | PBM E-score of 8-mer
1 | CCGCGCGA | 0.203 ± 0.03
2 | GCACGCGC | 0.216 ± 0.095
3 | GATCACAC | 0.479 ± 0.01
4 | AAGCGTGT | 0.288 ± 0.012
5 | GGCGGCCA | -0.156 ± 0.03
6 | CCTATCGA | 0.042 ± 0.12
7 | CTGTACCA | -0.0774 ± 0.055
8 | TCGCGCGA | 0.379 ± 0.0069
9 | GACAATTA | 0.029 ± 0.11
10 | ACACACAT | 0.328 ± 0.0053
11 | GGAGCGCC | 0.0178 ± 0.0015
12 | GCAGTGGA | -0.261 ± 0.065
13 | ACACATTC | 0.38 ± 0.022
14 | CTGTGACC | 0.142 ± 0.026
15 | CTGTGGAA | 0.061 ± 0.12
16 | GGAGTCAA | -0.0304 ± 0.04
17 | CCGTTAAC | 0.228 ± 0.007
18 | AAGGTGGT | 0.247 ± 0.033
19 | ACAATTCA | 0.163 ± 0.069
20 | ATGTGCGG | 0.0899 ± 0.0075
21 | GGTGGGGA | 0.248 ± 0.033
22 | CGAACGAG | 0.0552 ± 0.067

Row | Sequence | PBM E-score of 8-mer
23 | CTTCGCAA | 0.341 ± 0.029
24 | ATTTACCG | -0.131 ± 0.054
25 | CCCACGTA | -0.0631 ± 0.1
26 | GACCTTAC | -0.286 ± 0.0076
27 | AGCCACAC | 0.311 ± 0.049
28 | CCGCCACA | 0.157 ± 0.021
29 | CCAGTCAC | 0.0388 ± 0.0065
30 | AGAGGGCC | -0.194 ± 0.097
31 | GTGACAAC | 0.4467 ± 0.0025
32 | GGTGGCAC | 0.3544 ± 0.0029
33 | ACTCGCAT | -0.00696 ± 0.059
34 | AACCTCCG | 0.0095 ± 0.07
35 | TACACCTA | 0.377 ± 0.0086
36 | AACCTACG | -0.159 ± 0.083
37 | CACCCCCG | 0.234 ± 0.018
38 | AGACTCGG | -0.23 ± 0.019
39 | AGGAGAGG | -0.247 ± 0.019
40 | ATTGTGAG | 0.25 ± 0.035
41 | ACGTGAGG | 0.196 ± 0.024
42 | ACGTGTCG | 0.362 ± 0.015
43 | CTTCTGCA | 0.00227 ± 0.035
44 | AAAGCGCT | 0.0608 ± 0.028

Row | Sequence | PBM E-score of 8-mer
45 | AGGTGATG | 0.3942 ± 0.0033
46 | ACGTGTTG | 0.367 ± 0.00092
47 | CGATGTCA | 0.1339 ± 0.00055
48 | CACACCTG | 0.479 ± 0.0072
49 | ATAGGTGC | 0.412 ± 0.012
50 | GAAGTCGA | 0.107 ± 0.051
51 | GAGACACA | 0.15 ± 0.01
52 | CGTGAGGA | 0.178 ± 0.011
53 | CACCTCAG | 0.376 ± 0.0075
54 | CATCACAC | 0.451 ± 0.0075
55 | CTGCGACA | 0.198 ± 0.036
56 | AAGGTACG | -0.0434 ± 0.066
57 | AATCGCGA | 0.3847 ± 0.00013
58 | GGAGGGTA | -0.0485 ± 0.045
59 | GAGTGTAC | -0.0659 ± 0.019
60 | CTTTCACA | 0.44384 ± 0.0002
61 | AAGTGCGT | 0.203 ± 0.018
62 | GGTACTAC | -0.3 ± 0.033
63 | CGGGTGTC | 0.3608 ± 0.0021
64 | TGCAAGAA | -0.0626 ± 0.014
65 | CTAATGCA | 0.038 ± 0.071
66 | GAGGTGCA | 0.338 ± 0.032

Row | Sequence | PBM E-score of 8-mer
67 | ACTCGATG | -0.0556 ± 0.081
68 | GACACACC | 0.321 ± 0.016
69 | CGCTTCAC | 0.235 ± 0.042
70 | CTTACCTA | -0.163 ± 0.054
71 | GAAGGTGA | 0.348 ± 0.035
72 | CTTAGTGA | 0.0752 ± 0.0019
73 | CACGGTTA | -0.0116 ± 0.056
74 | AGCGTGTC | 0.152 ± 0.072
75 | CGGCCAAA | -0.0415 ± 0.0054
76 | TGTGTTAA | 0.407 ± 0.011
77 | CGCAAGGA | -0.051 ± 0.018
78 | CACCTTAA | 0.387 ± 0.004
79 | CTGTGAGA | 0.292 ± 0.0058
80 | CTGAACAC | -0.0318 ± 0.035
81 | CGGCGTGC | 0.00958 ± 0.15
82 | GGTCGCAC | 0.365 ± 0.046
83 | GCGACACC | 0.432 ± 0.021
84 | TAACATTA | -0.0674 ± 0.087
85 | ATACCTGC | -0.0105 ± 0.0085
86 | AGGTGGGC | -0.0803 ± 0.021
